Sampled rows, rich in hits. Any-hit rate of the full collection: about 4%.
Mtb UGM inh = M. tuberculosis UGM enzyme inhibitors, primary screen, biochemical, fluorescence polarization, single point; purified UGM, fluorescence polarization probe displacement; AID 504406, 2011; UDP-galactopyranose mutase (Mycobacterium tuberculosis (strain ATCC 25618 / H37Rv)), …; hit rate 0.06% among 320,000; inhibition, % at 10 µM; in the data active = inhibition above about 10%, passing the limit was not always enough; inconclusive = no clear call, values can overlap the other calls
RecA intein inh = Mtb RecA intein splicing inhibitors, primary screen, biochemical, fluorescence, HTS | Protein RecA (Mycobacterium tuberculosis (strain ATCC 25618 / H37Rv)), P9WHJ3 | cell-free RecA intein splicing | inhibition, % (test concentration not listed) | hit rate 0.75% among 290,000 | AID 2221, 2009; in the data active = inhibition above about 30%; inconclusive = no clear call, values can overlap the other calls;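 note: 0% = vehicle wells and 100% = reference inhibitor control wells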
Target sequence (P9WHJ3 whole entry, looked up): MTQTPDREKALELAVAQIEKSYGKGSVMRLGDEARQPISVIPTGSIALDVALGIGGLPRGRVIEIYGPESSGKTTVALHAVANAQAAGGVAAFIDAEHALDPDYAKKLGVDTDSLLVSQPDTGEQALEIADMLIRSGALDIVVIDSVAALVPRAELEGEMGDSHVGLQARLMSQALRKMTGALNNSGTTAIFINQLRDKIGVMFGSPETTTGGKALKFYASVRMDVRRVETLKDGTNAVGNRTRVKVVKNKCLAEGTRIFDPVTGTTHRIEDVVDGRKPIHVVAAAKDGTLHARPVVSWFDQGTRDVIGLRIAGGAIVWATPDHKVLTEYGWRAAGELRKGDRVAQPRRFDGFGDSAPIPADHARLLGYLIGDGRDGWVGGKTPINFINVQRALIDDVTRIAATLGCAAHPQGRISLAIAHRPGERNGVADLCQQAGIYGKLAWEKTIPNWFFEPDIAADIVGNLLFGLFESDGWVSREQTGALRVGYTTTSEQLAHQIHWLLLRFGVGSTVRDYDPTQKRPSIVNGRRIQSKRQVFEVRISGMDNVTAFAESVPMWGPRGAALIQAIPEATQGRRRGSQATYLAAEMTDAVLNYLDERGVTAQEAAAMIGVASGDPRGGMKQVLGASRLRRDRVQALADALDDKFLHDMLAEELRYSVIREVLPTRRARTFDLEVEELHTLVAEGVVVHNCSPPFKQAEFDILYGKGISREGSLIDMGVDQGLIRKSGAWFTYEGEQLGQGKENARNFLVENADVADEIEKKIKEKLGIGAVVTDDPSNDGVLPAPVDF
Mtb FBA inh = Mtb FBA enzyme inhibitors, primary screen, biochemical, fluorescence, strain H37Rv; Fructose-bisphosphate aldolase (Mycobacterium tuberculosis (strain ATCC 25618 / H37Rv)), …; purified M. tuberculosis FBA, fluorescence read-out; inhibition, % at 1 µM; hit rate 2.3% among 360,000; AID 588726, 2011; in the data active = inhibition above about 27%;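 note: 0% = vehicle and 100% = reference inhibitor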
GDH-TPI inh = GDH-TPI coupling enzyme inhibitors, primary screen, artefact control for M. tuberculosis FBA inhibitor project, biochemical, absorbance, full deck | AID 588335, 2011 | inhibition, % at 4.8 µM | hit rate 1.2% among 360,000 | GDH-TPI coupled enzyme counterscreen, NADH absorbance; in the data active = inhibition above about 30%;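 note: 0% = DMSO wells and 100% = wells lacking the enzyme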
Mtb bLac sens = beta-lactam sensitization of Mtb H37Rv, H37Rv; AID 434955, 2010; M. tuberculosis H37Rv growth with meropenem, percent inhibition; hit rate 0.27% among 330,000; inhibition, % at 25 µM; call rule not given here;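 note: growth measured after seven days incubation then overnight dye step; 0% = bacteria only wells and 100% = bacteria with antibiotic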
Rv3671c protease = Rv3671c serine protease inhibitors, primary screen, biochemical, fluorescence polarization, M. tuberculosis H37Rv | AID 2606, 2010 | P9WHR9 | inhibition, % at 5.96 µM | hit rate 0.048% among 320,000; in the data active = inhibition above about 38%;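 note: extracellular domain of Rv3671c used as enzyme; 0% = enzyme with DMSO and 100% = no enzyme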
An asterisk follows results filed as active; u = inconclusive; x = not tested or not shown; + = active, no number.

SMILES | Mtb UGM inh | RecA intein inh | Mtb FBA inh | GDH-TPI inh | Mtb bLac sens | Rv3671c protease
O=S(=O)(Nc1cccc2ccccc12)c1ccccc1 | x | -0.1 | 1.3 | 13.9 | -1.4 | 4.3
CC(Sc1nnc(CC(=O)Nc2ccccc2F)n1C)C(=O)Nc1nccs1 (stereo unspecified) | 3.1 | -1.6 | -2.3 | 11.8 | -4.2 | 3.2
O=C(CNC(=O)c1sc2ccccc2c1Cl)NCc1ccc(F)cc1 | -1.5 | -1.9 | 3.8 | 8.4 | -4.1 | 0.8
COc1ccc(N=Nc2nc(-c3ccccc3)c(-c3ccccc3)[nH]2)cc1 | x | 5.3 | -21.7 | 3.7 | 92.2 | 8.4
C=CCn1c(O)c(N=NC(=O)C(O)c2ccccc2)c2ccccc21 (stereo unspecified) | 2.0 | 1.7 | 3.0 | 38.8* | -4.2 | -0.9
CCCCCNC(=O)c1[nH]c(C(F)(F)F)nc1-c1ccccc1 | x | x | 2.5 | x | x | x
CCc1cc(=O)oc2c3c(cc(OCC(=O)NCCCOC)c12)OC(C)(C)CC3 | 0.9 | 0.6 | + | 9.5 | -3.8 | -0.2
CC1(C)COC(Cc2ccccc2)=N1 | x | x | -1.1 | -2.2 | x | x
COc1c(/C=N/NC(=O)c2ccccc2O)c(CCN(C)C(C)=O)cc2c1OCO2 | 0.1 | -3.7 | -2.8 | 20.9 | -4.9 | -1.1
CC(=O)Nc1ccc(-c2ccnc3c2CC(C)(C(=O)NCCC(F)(F)F)O3)cc1 (stereo unspecified) | x | x | 6.5 | -3.5 | x | x
O=C(OCCN1C(=O)c2cccc3c(N4CCOCC4)ccc(c23)C1=O)c1cccc(Cl)c1 | 24.5* | -109.5 | x | x | -1.6 | -22.9
Cc1ccc(-n2nc3c(=O)n(CCCC(=O)N4CCC(C)CC4)nc(C)c3c2C)cc1 | 2.7 | -5.1 | -1.9 | 8.6 | -8.2 | -14.4
O=C1c2cccc3c(N4CCCCC4)ccc(c23)C(=O)N1CCO | 30.3* | -29.0 | -4.5 | 15.5 | -1.1 | -3.5
Cc1ccnc2ccc(-c3nc4ccccc4o3)cc12 | -0.8 | x | 76.0* | 16.7 | 17.2 | -16.6
Cc1cccc(-n2c(C)nc3ccccc3c2=O)c1C | 0.5 | 0.8 | 3.0 | -0.6 | -7.9 | -6.0
CCN(CC)c1ccc(/C=N/n2nnnc2N)c(O)c1 | 1.1 | -38.2 | 1.1 | 37.8* | -3.4 | 6.9
Cc1ccc(C(=O)OCCc2c(C)[nH]n(-c3ccccc3)c2=O)cc1 | -1.0 | x | 2.7 | 7.5 | -2.8 | 1.5
Cc1nn(-c2ccccc2)c2sc(C(=O)NC3CCCCC3)cc12 | 2.0 | -1.4 | 12.5 | 17.2 | -5.2 | -27.4
CCN(CC)CCCNC(=O)/C(=C\c1cccn1C)NC(=O)c1cccs1 | 3.1 | -0.5 | 1.6 | 34.7* | -3.2 | -2.3
CCN(C(=O)c1cnc2scc(C)n2c1=O)c1ccccc1C | 1.4 | -1.5 | 3.1 | 30.8* | 1.4 | 3.9
N#Cc1cc([N+](=O)[O-])ccc1NC(=O)COC(=O)CCC1CCCCC1 | -2.1 | 59.9* | x | x | -6.6 | -8.9
CCN(CC)C(=O)COc1ccc2oc(-c3ccco3)cc(=O)c2c1 | 0.8 | 0.8 | 134.3* | 24.8 | -7.4 | -14.7
CC1CN(S(=O)(=O)c2ccc(C(=O)N(C)C3CCCCC3)cc2)CC(C)O1 (stereo unspecified) | -6.9 | x | 1.1 | 2.6 | -4.6 | -2.1
O=C1NCN(c2ccccc2)C12CCN(CCCC(c1ccc(F)cc1)c1ccc(F)cc1)CC2 | -2.6 | 38.2* | -0.6 | 3.6 | 100.1 | -1.1
COc1ccc(NC(=O)Nc2cccc3c2O[C@H](CN(C)S(C)(=O)=O)[C@@H](C)CN([C@H](C)CO)C3=O)cc1 | 2.7 | x | 3.5 | 4.3 | 4.7 | 1.3
SMILES | Mtb UGM inh | RecA intein inh | Mtb FBA inh | GDH-TPI inh | Mtb bLac sens | Rv3671c protease
C/C(=N\OC(=O)c1ccc(Br)cc1)c1ccccn1 | 0.7 | 2.5 | 8.8 | 31.0* | 3.9 | 4.4
Cc1ccccc1NC(=O)NC1CCS(=O)(=O)C1 (stereo unspecified) | -0.7 | -0.5 | -0.7 | -3.0 | 12.2 | 4.0
CCCCc1cc(=O)oc2cc(O)ccc12 | 2.7 | -23.4 | + | 5.4 | -7.7 | -0.8
Cc1nnc(SCC(=O)NC(C)(C)C)n1NCc1ccc(Cl)cc1 | -3.2 | -4.3 | -3.7 | -4.3 | 0.9 | -1.9
COc1ccc2c(C)c(CCC(=O)NCCCN3CCCC3=O)c(=O)oc2c1C | 1.6 | -1.2 | 116.3* | 21.6 | -10.9 | -7.6
CCCN(CC(=O)Nc1ccccc1C)C(=O)c1ccc(N2CCCC2=O)cc1 | -5.3 | x | 0.3 | -2.2 | -3.8 | 0.1
CS(=O)(=O)c1ccc2nc(NC(=O)c3ccccc3Cl)sc2c1 | -1.1 | -0.6 | -0.9 | 19.4 | 5.9 | x
Cc1ccc(C(=O)Nc2nc3ccc(S(C)(=O)=O)cc3s2)o1 | -0.1 | 0.0 | 3.3 | 52.3* | -7.3 | -6.2
Cc1csc(NC(=O)CCC(=O)N(CC(=O)NC2CCCC2)Cc2ccccc2)n1 | -3.1 | x | -2.5 | 3.8 | -5.9 | -4.4
COC1(OC)N=C(N)C2(C#N)C(c3ccc(F)cc3)C12C#N (stereo unspecified) | 1.4 | 0.3 | 4.8 | -4.7 | -11.7 | -4.5
O=C(CN1C(=O)NC(Cc2ccccc2)C1=O)Nc1ccc(F)c(Cl)c1 (stereo unspecified) | 3.3 | x | -2.8 | 11.7 | -6.6 | 0.3
CC1(C(=O)Nc2cccc(Oc3ccccc3)c2)Cc2c(-c3ccc4c(c3)OCO4)ccnc2O1 (stereo unspecified) | x | x | 3.1 | -5.8 | x | x
Cc1ccc2nc(-c3ccc(NC(=O)CSCC(=O)O)cc3)sc2c1 | 0.7 | 1.4 | 199.3* | 49.4* | 5.7 | -6.4
Oc1cc(O)c2c(c1)O[C@H](c1ccc(O)c(O)c1)[C@@H](O)C2 | 0.2 | 59.2* | 5.9 | 1.4 | 0.5 | -1.0
COc1ccc(C(=O)N/N=C/c2c[nH]c3ccccc23)cc1 | 3.0 | -0.8 | -2.5 | 24.3 | -0.1 | -6.9
NC(=O)c1ccc(/C=N/O)[n+](Cc2ccccc2)c1 | -1.5 | 0.7 | -2.5 | 35.0* | -5.8 | -5.3
COCCN(CCOC)Cc1c(O)ccc2c3c(c(=O)oc12)CCC3 | -0.9 | -30.3 | + | 14.6 | 1.4 | -5.5
O=P(c1ccccc1)(c1ccccc1)c1nc(-c2ccccc2)oc1N1CCOCC1 | 5.1 | 11.2 | 1.6 | 1.5 | 5.5 | 7.5
CCCCC(=O)Nc1ncc2c(n1)CC(C)(C)CC2=O | 3.7 | -0.2 | 146.6* | -5.3 | -6.9 | -4.4
O=C(OCC(=O)N1CCN(c2ccccc2)CC1)c1ncc(Cl)c(Cl)c1Cl | -0.4 | 3.0 | 5.1 | 5.6 | 16.8 | -1.6
CC1OC(Nc2ccc(N=Nc3ccccc3)cc2)C(O)C(O)C1O (stereo unspecified) | 1.6 | 4.7 | -16.3 | 16.4 | 85.2 | -9.7
CC1CCN(CCCNC(=O)c2coc3nc4ccccc4nc23)CC1 | -5.2 | -20.4 | + | 7.5 | -5.8 | -1.2
Cc1ccc2nc(-c3ccc(NS(=O)(=O)c4ccccc4)cc3)sc2c1 | -1.3 | -1.6 | + | 12.1 | -8.3 | -20.3
